# Measured values reported in PubChem BioAssay AID456 (Sanford-Burnham Center for Chemical Genomics, 2006).
# About 25 (0.2%) of roughly 10,000 compounds were called active. Shown is part of a subset that was picked to be rich in actives. Results with a measured potency or affinity are listed apart. A number with no mark means an inactive call.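 How the source made its calls: active means top tenth filtered wells with inhibition above zero that passed visual or statistical confirmation; inactive means the rest, including hits rejected on review.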
# Experiment: suppression of endothelial VCAM-1 upregulation – imaging, high-content imaging, pooled HUVEC, TNFa stimulus (AID 456);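 on inhibition: VCAM-1 immunofluorescence minus red nonspecific channel after plate median normalization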
# Conditions: HUVEC TNFa-induced VCAM-1 surface expression, immunofluorescence imaging;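 compounds screened at 5 µM final in the well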
row,Structure (SMILES),inhibition
1,CCOc1ccc(-n2cc(C(=O)Nc3cccc(C)n3)c3cc(OC)c(OC)cc3c2=O)cc1,inactive
2,Cc1cc(C)nc(SC2=CS(=O)(=O)c3ccccc32)n1,99.6%
3,Cc1cc(NCCN2CCOCC2)n2nc(C)c(-c3ccccc3)c2n1,inactive
4,COc1ccc(S(=O)(=O)NCC(=O)N(CC(=O)NCC2CCCO2)c2ccccc2C)cc1 (stereo unspecified),inactive
5,Cc1ccc(-c2cc(C(F)F)n3ncc(C(=O)N4CCN(c5ccccn5)CC4)c3n2)cc1,80.5% (active)
6,COC(=O)CCN(C(=O)c1ccc2c(c1)OCO2)c1ccccn1,inactive
7,O=C(c1cnn2c(C(F)F)cc(-c3ccccc3)nc12)N1CCN2CCCC2C1 (stereo unspecified),inactive
8,COc1ccc(OC)c(NC(=O)CS(=O)(=O)c2ccccc2)c1,inactive
9,Cc1cc2ncn(C(=O)c3c(-c4ccccc4)noc3C)c2cc1C,inactive
10,COC(=O)c1cn(C(=O)c2ccc(Br)o2)c2ccccc12,inactive
11,COc1ccc(N2C(=O)CCC(C(=O)N3CCCCC3)C2c2ccc(OC)c(OC)c2)cc1 (stereo unspecified),inactive
12,O=C(CSc1nnnn1Cc1ccccc1)Nc1ccc2c(c1)OCO2,inactive
13,O=C(COC(=O)c1ccc(S(=O)(=O)Nc2ccccc2)cc1)NCCN1C(=O)CSC1=O,inactive
14,CCC1CCCCN1CCCNC(=O)CC1Oc2ccc(C)cc2NC1=O (stereo unspecified),inactive
15,O=C(CN(c1ccccc1)S(=O)(=O)c1ccccc1)N1CCN(Cc2ccc3c(c2)OCO3)CC1,inactive
16,COc1ccc2cc(CN(CCO)C(=O)c3ccccc3F)c(=O)[nH]c2c1,inactive
17,Cc1ccc(Nc2nc(N)nc(CN3CCN(Cc4ccc5c(c4)OCO5)CC3)n2)cc1,inactive
18,CCOC(=O)C1CCCN(C(=O)CNS(=O)(=O)c2ccc(Br)s2)C1 (stereo unspecified),inactive
19,COc1ccccc1N1CCN(C(=O)c2cc(C3CC3)on2)CC1,inactive
20,CC(=O)Nc1nc(C)c(-c2csc(Nc3ccc(O)cc3)n2)s1,inactive
21,Cc1ccc(NC(=O)CCC(=O)O)cc1F,inactive
22,CCN(CC)CCn1c(=N)n(CCO)c2ccccc21,inactive
23,COc1ccccc1-c1noc(-c2ccco2)n1,inactive
24,CNCCCN1c2ccccc2CCc2ccccc21,inactive
25,CCOc1ccc(Nc2nc(Cc3nnc(SCC(N)=O)o3)cs2)cc1,inactive
26,COc1ccc(Cn2c(N)c(C#N)c3nc4ccccc4nc32)cc1OC,inactive

row,Structure (SMILES),inhibition
1,CC(=O)[C@H]1CC[C@H]2[C@@H]3CCC4=CC(=O)CC[C@]4(C)[C@H]3CC[C@]12C,87.1%
2,Cc1nc2sccn2c(=O)c1CCN1CCC(=C(c2ccc(F)cc2)c2ccc(F)cc2)CC1,87.2%
3,O=C(c1csc2ccccc12)N1CCCCCC1,inactive
4,O=C(CN(Cc1ccc(F)cc1)C(=O)Cn1nnc2ccccc21)NCC1CCCO1 (stereo unspecified),inactive
5,CNC(=O)CSc1nnc(-c2cc(C)cc(C)c2)o1,inactive
6,CN(C)S(=O)(=O)c1ccc(Oc2ccc(S(=O)(=O)N(C)C)cc2)cc1,inactive
7,COc1ccc(Br)cc1C1N2CC3(C)CN1CC(C)(C2)C3=O (stereo unspecified),inactive
8,COc1cc(NS(=O)(=O)N2CCCC2)cc(OC)c1OC,inactive
9,Cc1c(NC(=O)Cn2nc(C(=O)O)c3ccccc3c2=O)c(=O)n(-c2ccccc2)n1C,inactive
10,c1ccc(Cn2ncc3c2ncn2c(-c4ccncc4)nnc32)cc1,inactive
11,COc1ccc(S(=O)(=O)Cc2ccc(C(=O)N3CCN(Cc4ccccc4)CC3)o2)cc1,inactive
12,CCCN1C=CC(=C2C(=O)c3ccccc3C2=O)C=C1,inactive
13,CN(C)CCCN1c2ccccc2Sc2ccc(C(F)(F)F)cc21,inactive
14,CN(C)CCCN1c2ccccc2CCc2ccccc21,inactive
15,O=C(c1nn2cccnc2c1Cl)N1CCN(c2ccccc2)CC1,inactive
16,COCc1nnc(NC(=O)CCCOc2ccccc2)s1,inactive
17,Cc1ccc2c(c1)NC(=O)C(CC(=O)NC1CCCCC1C)O2 (stereo unspecified),inactive
18,COC(=O)c1cc(Oc2ccc(C(=O)OC)cc2N)cc(C(=O)OC)c1,inactive
19,O=C(CC(SCCO)c1ccc2c(c1)OCO2)c1ccco1 (stereo unspecified),inactive
20,COc1ccc(C(N)=O)cc1N,inactive
21,CS(=O)(=O)N1CCN(c2ccccc2NC(=O)c2cccs2)CC1,inactive
22,O=C(NCC1CCCO1)c1ccc(C(=O)NCC2CCCO2)cc1 (stereo unspecified),inactive
23,Cc1cc2cc(CN(CC3CCCO3)C(=O)c3cnccn3)c(=O)[nH]c2cc1C (stereo unspecified),inactive
24,Cc1ccc(CCSCC(=O)O)cn1,inactive
25,O=S(=O)(Nc1ccccn1)c1ccc(Oc2ccccc2)cc1,inactive
26,COC(=O)C1=C(C)n2nnnc2NC1c1ccc(Cl)cc1 (stereo unspecified),inactive

row,Structure (SMILES),inhibition
1,Cc1csc(NC(=O)CCCSc2nc3ccccc3s2)n1,inactive
2,Cc1ccc2cc(C(c3nnnn3C3CCCC3)N3CCN(c4ccc(F)cc4)CC3)c(=O)[nH]c2c1 (stereo unspecified),inactive
3,Cc1cccc(N2CCN(C(=O)CCn3c(=S)[nH]c4cc5c(cc4c3=O)OCO5)CC2C)c1 (stereo unspecified),inactive
4,CC1=C(C(=O)OC2CCCCC2)C(c2ccc(C)o2)C2=C(CC(C)(C)CC2=O)N1 (stereo unspecified),inactive
5,C#CCN1C(=O)C(O)(CC(=O)c2cccc(OC)c2)c2ccccc21 (stereo unspecified),inactive
6,CC1(C(=O)NC2CCCCC2)CCC(=O)N1Cc1cccs1 (stereo unspecified),inactive
7,CCC(=O)O[C@]1(C(=O)CCl)[C@@H](C)C[C@H]2[C@@H]3CCC4=CC(=O)C=C[C@]4(C)[C@@]3(F)[C@@H](O)C[C@@]21C,78.5% (active)
8,CN(C)S(=O)(=O)c1ccc(C(=O)Nc2ccccc2C(=O)O)cc1,inactive
9,Cc1cc(NS(=O)(=O)c2ccc(NC(=O)C(C)N3C(=O)c4ccccc4C3=O)cc2)nc(C)n1 (stereo unspecified),inactive
10,Cc1cc(NC(=O)CSc2nnc(COc3cccc(C)c3C)n2Cc2ccco2)no1,inactive
11,Cc1ccc(Cc2c(C)nc3c(C(=O)O)cnn3c2C)cc1,inactive
12,CCCC1(C(=O)OCC)NC(c2ccc(N(C)C)cc2)C2C(=O)N(c3ccccc3)C(=O)C21 (stereo unspecified),inactive
13,CCn1c(CSc2nc(C)cc(C)n2)nnc1SCC(=O)Nc1ccccc1,inactive
14,Cn1c(=O)c2c(nc(SCCCC#N)n2Cc2ccccc2F)n(C)c1=O,inactive
15,N#CCCN(Cc1cccnc1)C(=O)Nc1ccc(Cl)c(Cl)c1,inactive
16,CCOC(=O)c1sc(N)c(C(=O)OCC)c1COC(=O)C1CC(=O)N(Cc2ccco2)C1 (stereo unspecified),inactive
17,CC1Oc2ccccc2N(CC(=O)N(Cc2ccccc2)Cc2ccccn2)C1=O (stereo unspecified),inactive
18,Cn1c(=O)c2c(nc(SCCCC#N)n2Cc2c(F)cccc2Cl)n(C)c1=O,72.9% (active)
19,Cc1ccc(-c2ccc(=O)n(CC(=O)NCCCN3CCCCC3C)n2)cc1 (stereo unspecified),inactive
20,CS(=O)(=O)N1CCN(c2ccccc2NC(=O)c2ccc(-c3ccc(Cl)cc3Cl)o2)CC1,70.7% (active)
21,CCCCC(=NCCO)C1=C(O)C(C(=O)OC)C(C)(C)CC1=O (stereo unspecified),inactive
22,CCOC(=O)Nc1cc(OCC)c(NC(=O)C2CC2)cc1OCC,inactive
23,CN(C)CCCN1c2ccccc2Sc2ccccc21,inactive
24,C=CCn1c(SCC(=O)NCC2CCCO2)nnc1C1CCCCC1 (stereo unspecified),inactive
25,Cn1c(-c2ccc(F)cc2)cnc1SCC(=O)Nc1ccccc1N1CCOCC1,inactive
26,COc1ccc(NC(=O)CN(c2cc(C)cc(C)c2)S(=O)(=O)c2c(C)noc2C)cc1OC,inactive

row,Structure (SMILES),inhibition
1,COC(=O)c1c(N)sc(C(=O)N2CCOCC2)c1C,inactive
2,CCOC(=O)c1sc(Nc2nc3c(OC)cccc3s2)nc1C,inactive
3,O=C(CSc1nnc(-c2cccnc2)o1)Nc1ccccn1,inactive
4,Cc1cnc(C(=O)Nc2ccc(N3CCOCC3)cc2)cn1,inactive
5,CCS(=O)(=O)c1nc2ccccc2n1Cc1ccccc1Cl,inactive
6,O=C(CCn1c(=O)oc2ccccc21)NCCN1CCOCC1,inactive
7,CCN(CC(=O)Nc1ccc(S(N)(=O)=O)cc1)S(=O)(=O)c1cc(C)ccc1OC,inactive
8,Cc1ccc(-c2[nH]nc3c2C(c2ccc(OC(=O)N4CCOCC4)cc2)C(C#N)=C(N)O3)cc1 (stereo unspecified),inactive
9,CCCC(=O)O[C@]1(C(=O)CCl)[C@@H](C)C[C@H]2[C@@H]3CCC4=CC(=O)C=C[C@]4(C)[C@@]3(F)C(=O)C[C@@]21C,inactive
10,CCC(C)(C)n1nnnc1C(c1ccc(OC)c(OC)c1)N1CCN(c2ccccc2)CC1 (stereo unspecified),inactive
11,CCOC(=O)N1CCN(CC(O)COc2ccccc2C(C)CC)CC1 (stereo unspecified),inactive
12,C[C@]12CC[C@H]3[C@@H](CCC4=CC(=O)CC[C@@]43C)[C@@H]1CC[C@@H]2C(=O)CO,72.2%
13,COc1ccccc1N1CCN(C(=O)C(Cc2ccccc2)NC(=O)C2CCCCC2)CC1 (stereo unspecified),inactive
14,CCOc1ccc(C(c2nnnn2Cc2ccccc2)N2CCN(C(=O)c3ccco3)CC2)cc1 (stereo unspecified),inactive
15,CC(C(=O)N1c2ccc(F)cc2CCC1C)N1C(=O)c2ccccc2C1=O (stereo unspecified),inactive
16,CC(=O)OCC(=O)[C@H]1CC[C@H]2[C@@H]3CCC4=CC(=O)CC[C@]4(C)[C@H]3CC[C@]12C,78.2% (active)
17,O=C(Nc1ccc(N2CCOCC2)c(Cl)c1)c1ccc(Br)o1,inactive
18,COC(=O)c1cc(=O)n(Cc2ccc3c(c2)OCO3)c(=Nc2ccccc2)s1,96.4%
19,COc1ccccc1C(=O)Nc1ccc(S(=O)(=O)N2CCCC2)cc1,inactive
20,CCOC(=O)CSc1nc2ccccc2c(=O)n1CCN1CCOCC1,inactive
21,CCOc1ccc2ccccc2c1C(=O)N1CCN(c2ccccc2)CC1,inactive
22,CN(c1cccc(NC(=O)COc2ccccc2)c1)S(C)(=O)=O,inactive
23,CCCCn1cnc2c(c1=O)c1nc3ccccc3nc1n2Cc1ccc2c(c1)OCO2,inactive
